Consider 14 molecules from PubChem BioAssay.

Calls of active or inactive are those of the source.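 Rule for the calls, unless noted: active = fluorescence slope after compound addition differing from the mean of all screened samples at 99.7% confidence, in either direction; inactive = the rest.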

Assay [1] in a line: inhibitors of TNFa-induced NFkB p65 translocation, primary screen, imaging, HUVEC, MLSMR starter and 10KST1 sets (AID 438;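 active = inhibition above 20% together with a positive visual image hit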;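 note: compound added about 3h40 before a 20 min TNFalpha stimulation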;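 for inhibition: signal is the nuclear over cytoplasmic p65 intensity ratio per well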). To be noted: HUVEC TNFa-induced p65 nuclear translocation; cell count: measured here: nuclei count (cytotoxicity indicator), at 2.08 µM; inhibition: at 2 µM, stronger effect = higher value, 0% TNFa-plus-vehicle, 100% no-TNFa wells.
The nature of assay [2]: inhibitors of mutant huntingtin aggregation, primary screen, imaging, exon1htt(103Q)mCFP cells, high-content imaging (AID 483;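 active = visual image review flags a hit and inhibition of aggregation exceeds 20%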;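 note: compound exposure lasted 3 days before fixation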;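 for nuclei count: percent of the per-plate median nuclei count of sample wells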). To be noted: exon1htt(103Q)mCFP cell line, aggregate imaging, at 2 µM; inhibition of aggregation: stronger effect = higher value; nuclei count: measured here: cell count, toxicity.
A short description of assay [3]: inhibitors of E-selectin induction by TNFa, primary screen, imaging, HUVEC, immunofluorescence, MLSMR starter and 10KST1 sets (AID 487;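 active = visually confirmed hit in the image check and inhibition above 20%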;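 for inhibition: signal is fraction of cell area covered by stained E-selectin grains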;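 for nuclei count: 100% = median nuclei count of all wells on the same plate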). The settings on record: HUVEC TNFalpha-induced E-selectin immunofluorescence imaging, at 2 µM; inhibition: stronger effect = higher value; nuclei count: measured here: cell number, toxicity.
The target of assay [4] is Voltage-gated potassium channel subunit beta-2 (Rattus norvegicus) (UniProt P62483). The experiment in a line: KvBeta enzyme negative modulators, primary screen, biochemical, NADPH fluorescence (AID 622;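 active = fluorescence slope higher than the sample average by over 3 SD, cut at about -0.22 in these data, passing the limit was not always enough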;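 note: slope of raw intensity against log time taken from 70 to 1610 s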). The settings on record: recombinant KvBeta, 4-cyanobenzaldehyde reduction, at 10 µM, stronger effect = higher value.
Sequence of Voltage-gated potassium channel subunit beta-2 (Rattus norvegicus) (P62483 whole entry, looked up): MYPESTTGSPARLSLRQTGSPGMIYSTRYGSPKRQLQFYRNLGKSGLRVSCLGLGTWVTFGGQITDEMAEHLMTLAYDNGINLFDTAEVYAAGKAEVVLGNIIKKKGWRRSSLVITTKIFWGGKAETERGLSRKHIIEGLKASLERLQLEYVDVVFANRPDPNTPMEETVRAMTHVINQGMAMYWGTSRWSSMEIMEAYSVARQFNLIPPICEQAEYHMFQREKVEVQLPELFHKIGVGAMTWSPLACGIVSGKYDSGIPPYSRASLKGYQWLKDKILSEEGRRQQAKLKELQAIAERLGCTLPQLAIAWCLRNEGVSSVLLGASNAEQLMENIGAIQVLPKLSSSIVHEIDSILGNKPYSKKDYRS
For assay [5] the target is unchanged. The experiment in a line: KvBeta positive modulators, primary screen, biochemical, NADPH fluorescence (AID 623;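 active = NADPH fluorescence slope more negative than the mean of all samples by about 3 SD, 99.7% confidence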;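 note: fluorescence intensity change per second fitted from 20 to 320 s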). The settings on record: Recombinant KvBeta, NADPH fluorescence decrease slope, 10 min; at 10 µM; stronger effect = lower value.
Assay [6] addresses Alpha-2C adrenergic receptor (Homo sapiens) (UniProt P18825). Put plainly: modulators of alpha2C/GIRK thallium flux, primary screen, cell-based, HEK293 alpha2C/GIRK1/2 (AID 624).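 Note: slope of fluorescence ratio to pre-addition baseline per second over 15 to 24 s.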 To be noted: thallium flux BTC fluorescence, at 10 µM, actives lie on both sides.
Assay [7] can be described thus: inhibitors of Sendai virus-induced IRF3 signaling, primary screen, TLR/RLR signaling modifier project, cell-based, Sendai virus stimulus, luciferase, 10K MLSCN set (AID 602276;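 active = inhibition at or above 50% at 10 µM; inactive = inhibition below 50%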;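 note: firefly luciferase from ISG56 promoter only with Renilla not read in this screen; 0% = Sendai virus plus DMSO and 100% = medium plus DMSO without virus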). To be noted: HEK293 RL24 IRF3 luciferase reporter, at 10 µM, stronger effect = higher value. For orientation: Reporter assays use an easily measured gene product as a stand-in for the process of interest.

Assay [8] can be described thus: inhibitors of poly I:C-induced TLR3 signaling, primary screen, cell-based, poly I:C stimulus, luciferase, 10K MLSCN set (AID 602277;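 active = inhibition of the reporter signal at or above 50%; inactive = inhibition below 50%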). To be noted: HEK293-TLR3 RL24 IRF3 luciferase reporter, at 10 µM, stronger effect = higher value.

Sequence of Alpha-2C adrenergic receptor (Homo sapiens) (P18825 whole entry, looked up): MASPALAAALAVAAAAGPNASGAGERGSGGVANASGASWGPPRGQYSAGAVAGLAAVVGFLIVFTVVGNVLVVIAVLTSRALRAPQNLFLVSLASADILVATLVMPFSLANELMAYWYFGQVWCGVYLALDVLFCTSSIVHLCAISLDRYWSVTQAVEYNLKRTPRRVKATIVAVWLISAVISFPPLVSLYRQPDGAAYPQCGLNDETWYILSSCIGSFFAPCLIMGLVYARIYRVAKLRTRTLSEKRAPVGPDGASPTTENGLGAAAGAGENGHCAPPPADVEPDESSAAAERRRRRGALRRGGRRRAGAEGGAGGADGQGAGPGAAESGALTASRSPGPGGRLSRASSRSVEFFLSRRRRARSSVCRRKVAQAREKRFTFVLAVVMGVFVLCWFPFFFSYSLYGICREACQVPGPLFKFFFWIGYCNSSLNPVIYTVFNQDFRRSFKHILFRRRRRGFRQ

In the case of `CCOC(=O)c1cccc(NC(=O)CSc2nnc(-c3cccnc3)n2CC)c1`, in assay [1], the cell count was found to be 517. The inhibition (as a rule, the drop in the measured response relative to a control, in per cent) was -6.7% (inactive) in assay [1], -12.8% (inactive) in assay [3], 12.5% (inactive) in assay [7] and 11.6% (inactive) in assay [8]. Also, the inhibition of aggregation in assay [2] is 1.2% (inactive). Moreover, the nuclei count in assay [2] was determined as 82.2%; in assay [3], 112%. In assay [4], the fluorescence slope is -0.506 (inactive). Also, the NADPH fluorescence slope in assay [5] is -2.6e-05 (inactive). In assay [6], the slope is 0.00514 (inactive).

Regarding `Cc1ccc(-c2nn3c(C)nnc3s2)cc1N`, the cell count in assay [1] turned out to be 385. Besides, the inhibition in assay [1] was 7.5% (inactive); in assay [3], 4.3% (inactive); in assay [7], -7.7% (inactive); in assay [8], -47.2% (inactive). Further, the inhibition of aggregation in assay [2] is 9.7% (inactive). Moreover, the values for the nuclei count in assay [2] and in assay [3] were 82% and 114%, respectively. Moreover, the fluorescence slope in assay [4] was -0.405 (inactive). For the same molecule, the NADPH fluorescence slope in assay [5] was -3e-05 (inactive). The slope in assay [6] is 0.00541 (inactive).

As to `Cc1ccc2c(c1)CCCN2C(=O)Nc1ccc2c(c1)OCO2`, the cell count in assay [1] came to 365. The inhibition in assay [1] is -0.8% (inactive); in assay [3], -34.4% (inactive); in assay [7], 13.6% (inactive); in assay [8], 14.5% (inactive). Moreover, the inhibition of aggregation in assay [2] was -9.3% (inactive). In addition, the nuclei count in assay [2] and in assay [3] was 102% in each case. Besides, the fluorescence slope in assay [4] was -0.592 (inactive). Moreover, in assay [5], the NADPH fluorescence slope was -4.4e-05 (inactive). For the same molecule, the slope in assay [6] was 0.00347 (inactive).

Turning to `CC1(C)CC(=O)C2=C(C1)NC(=O)CC2C(=O)NCc1ccc(F)cc1` (centres undefined), the cell count in assay [1] came to 533. For the same molecule, the inhibition in assay [1] is -11.5% (inactive); in assay [3] it was 3.2% (inactive); in assay [7], 7.38% (inactive); in assay [8], 5.77% (inactive). Besides, the inhibition of aggregation in assay [2] was -1.8% (inactive). For the same molecule, the values for the nuclei count in assay [2] and in assay [3] were 86.7% and 87.8%, respectively. For the same molecule, in assay [4], the fluorescence slope is -0.342 (inactive). Also, the NADPH fluorescence slope in assay [5] is -4.7e-05 (inactive). In addition, the slope in assay [6] was 0.00523 (inactive).

As for `COc1ccc(C2CC(=O)C(C=NCCCN3CCOCC3)=C(O)C2)cc1` (centres undefined), the cell count in assay [1] stood at 392. The inhibition in assay [1] is -4.9% (inactive); in assay [3], 3% (inactive); in assay [7] it was 14.7% (inactive); in assay [8], 32.7% (inactive). Moreover, the inhibition of aggregation in assay [2] was 14% (inactive). In addition, the nuclei count was 80.7% in assay [2] and 87.7% in assay [3]. For the same molecule, the fluorescence slope in assay [4] is -0.351 (inactive). In addition, in assay [5], the NADPH fluorescence slope is -1.5e-05 (inactive). In addition, in assay [6], the slope was 0.00635 (inactive).

Regarding `COc1ccc(CNc2oc(-c3ccccc3)nc2C#N)cc1`, the cell count in assay [1] was 458. Also, the inhibition in assay [1] is 5% (inactive); in assay [3], -19.4% (inactive); in assay [7] it was -29.8% (inactive); in assay [8] it was -35.1% (inactive). Moreover, in assay [2], the inhibition of aggregation was -12.2% (inactive). The nuclei count in assay [2] came out at 99.5%; in assay [3] it was 67.2%. In assay [4], the fluorescence slope is -0.523 (inactive). For the same molecule, the NADPH fluorescence slope in assay [5] is 2.8e-05 (inactive). Further, the slope in assay [6] was 0.00683 (inactive).

For the molecule `CN(C)C(=O)Cn1c(SCC(=O)NC2CCCCC2)nc2ccccc21`, the cell count in assay [1] worked out at 685. Moreover, the inhibition in assay [1] is -3.1% (inactive); in assay [3], -68.3% (inactive); in assay [7], 5.56% (inactive); in assay [8] it was 31.7% (inactive). The inhibition of aggregation in assay [2] is -19.2% (inactive). For the same molecule, the nuclei count was 112% in assay [2] and 146% in assay [3]. In assay [4], the fluorescence slope was -0.41 (inactive). Also, the NADPH fluorescence slope in assay [5] is 6.1e-06 (inactive). Moreover, in assay [6], the slope was 0.00698 (inactive).

With `Cc1nc2cc(-n3ccc(=O)cc3)ccc2n1-c1ccccc1`, the cell count in assay [1] is 352. Also, the inhibition in assay [1] was -2.1% (inactive); in assay [3] it was -286% (inactive); in assay [7], 19.8% (inactive); in assay [8], 99% (active). For the same molecule, the inhibition of aggregation in assay [2] is 1.3% (inactive). Moreover, the nuclei count in assay [2] turned out to be 98.4%; in assay [3], 113%. In addition, the fluorescence slope in assay [4] is -0.407 (inactive). The NADPH fluorescence slope in assay [5] was -3.5e-05 (inactive). Further, in assay [6], the slope was 0.00591 (inactive).

As for `N#CCCN1CCN(S(=O)(=O)c2ccc(S(=O)(=O)NC3CCCCC3)cc2)CC1`, in assay [1], the cell count was 645. Moreover, the inhibition in assay [1] was -2.4% (inactive); in assay [3] it was -47.2% (inactive); in assay [7], 14.1% (inactive); in assay [8], 32.4% (inactive). In addition, the inhibition of aggregation in assay [2] is -20.2% (inactive). The nuclei count in assay [2] amounted to 124%; in assay [3], 115%. In addition, the fluorescence slope in assay [4] is -0.584 (inactive). The NADPH fluorescence slope in assay [5] is -4.3e-06 (inactive). The slope in assay [6] is 0.00631 (inactive).

In the case of `CN(C)CCCN1C(=O)C(=O)/C(=C(/O)c2ccncc2)C1c1cccc(Br)c1` (centres undefined), the cell count in assay [1] was 245. The inhibition in assay [1] was -2.8% (inactive); in assay [3], 1.2% (inactive); in assay [7], -6.87% (inactive); in assay [8], -3.17% (inactive). Moreover, the inhibition of aggregation in assay [2] was -9.4% (inactive). Further, the nuclei count in assay [2] was 94.1%; in assay [3], 103%. The fluorescence slope in assay [4] was -0.612 (inactive). Further, in assay [5], the NADPH fluorescence slope was -7.1e-05 (inactive). In assay [6], the slope is 0.00373 (inactive).

For the molecule `Cc1cccc(-n2ncc3c(NCCCn4ccnc4)ncnc32)c1`, in assay [1], the cell count worked out at 604. The inhibition in assay [1] is 1.3% (inactive); in assay [3], -29.8% (inactive); in assay [7] it was -63.1% (inactive); in assay [8], -121% (inactive). In assay [2], the inhibition of aggregation was 30.9% (inactive). The results for the nuclei count in assay [2] and in assay [3] were 99.7% and 119%, respectively. For the same molecule, in assay [4], the fluorescence slope is -0.45 (inactive). In assay [5], the NADPH fluorescence slope was -4.7e-05 (inactive). In addition, the slope in assay [6] is 0.00546 (inactive).

Turning to `COc1ccc(-c2cc3ccc(OCc4nn[nH]n4)cc3oc2=O)cc1`, the cell count in assay [1] stood at 399. For the same molecule, the inhibition in assay [1] was -17.5% (inactive); in assay [3], -24.5% (inactive); in assay [7] it was 8.69% (inactive); in assay [8] it was -13% (inactive). In addition, the inhibition of aggregation in assay [2] is 5.4% (inactive). Further, the nuclei count in assay [2] came out at 81.6%; in assay [3], 84.5%. For the same molecule, the fluorescence slope in assay [4] was -0.00551 (active). Besides, in assay [5], the NADPH fluorescence slope is 1.1e-06 (inactive). Besides, in assay [6], the slope is 0.00437 (inactive).

As to `CCN1CCN(C(=O)C2CC(c3ccc(F)cc3)=NO2)CC1` (centres undefined), the cell count in assay [1] was determined as 538. Moreover, the inhibition in assay [1] is 1.5% (inactive); in assay [3] it was 1.4% (inactive); in assay [7] it was -8.44% (inactive); in assay [8], 20.7% (inactive). Moreover, the inhibition of aggregation in assay [2] is 3% (inactive). The nuclei count in assay [2] is 102%; in assay [3], 108%. Moreover, the fluorescence slope in assay [4] was -0.621 (inactive). For the same molecule, the NADPH fluorescence slope in assay [5] was -4e-05 (inactive). In addition, the slope in assay [6] was 0.00735 (inactive).

For the molecule `Cc1cc(Nc2ccc(C(=O)O)cc2)n2nc(C)nc2n1`, the cell count in assay [1] was found to be 822. The inhibition in assay [1] was 3.9% (inactive); in assay [3], -13.7% (inactive); in assay [7], 7.19% (inactive); in assay [8] it was 21% (inactive). Also, the inhibition of aggregation in assay [2] is 9.8% (inactive). In addition, the nuclei count in assay [2] is 109%; in assay [3], 106%. In addition, the fluorescence slope in assay [4] is -0.543 (inactive). For the same molecule, the NADPH fluorescence slope in assay [5] is -1.5e-05 (inactive). Further, in assay [6], the slope is 0.00685 (inactive).
